MITF inh – MITF inhibitors, primary screen, biochemical, AlphaScreen, human | Microphthalmia-associated transcription factor (Homo sapiens), O75030 | AlphaScreen MITF homodimerization, bead proximity signal | inhibition, % at 2.6 µM | 0.91% of 650,000 active; in the data active = inhibition above about 50%;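 note: 0% = vehicle wells with protein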
GPR151 ag – activators of human GPR151, primary screen, cell-based, PathHunter beta-arrestin, luminescence | G-protein coupled receptor 151 (Homo sapiens), Q8TDV0 | PathHunter beta-arrestin GPR151 cells | activation, % at 11.2 µM | 1% of 650,000 active | AID 1508602, 2020; in the data active = activation above about 4.9%;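 note: 0% = median of compound wells and 100% = cells with positive control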
Target sequence (Q8TDV0 whole entry, looked up): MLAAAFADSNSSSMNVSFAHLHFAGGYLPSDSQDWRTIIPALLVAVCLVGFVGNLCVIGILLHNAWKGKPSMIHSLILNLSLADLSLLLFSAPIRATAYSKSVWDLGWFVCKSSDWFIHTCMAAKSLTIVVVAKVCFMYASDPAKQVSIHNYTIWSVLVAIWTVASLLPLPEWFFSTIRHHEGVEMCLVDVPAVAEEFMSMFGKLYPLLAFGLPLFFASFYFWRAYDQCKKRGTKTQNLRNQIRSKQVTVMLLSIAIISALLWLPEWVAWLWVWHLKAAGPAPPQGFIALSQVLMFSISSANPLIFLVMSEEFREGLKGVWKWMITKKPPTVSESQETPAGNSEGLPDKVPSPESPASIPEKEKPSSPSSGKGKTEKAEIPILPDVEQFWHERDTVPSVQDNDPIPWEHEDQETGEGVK
FBW7 activator – FBW7 E3 ligase activators, primary screen, biochemical, AlphaScreen, human; 0.13% of 650,000 active; AID 1259310, 2017; AlphaScreen FBW7–phospho-cyclin E peptide binding, activator screen; normalized activity (activation), % at 26.1 µM; in the data active = normalized activity above about 1.9%;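 note: purified mutant Fbw7 with reduced substrate affinity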
TEAD-YAP inh – TEAD-YAP interaction inhibition, primary screen, TEAD-YAP interaction inhibitor project, luminescence, HEK-TIYL cells; TEAD-Gal4/YAP UAS-luciferase luminescence; inhibition, % at 9.12 µM; 1.4% of 640,000 active; in the data active = inhibition above about 32%;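 note: 0% = median of test compound wells and 100% = reference inhibitor wells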
* hit, by the source's call. Sampled rows, rich in hits. Any-hit rate of the full collection: about 3.4%.

SMILES	MITF inh	GPR151 ag	FBW7 activator	TEAD-YAP inh
CC1=CC2=NC(=O)/C(=C\c3cc(C)n(-c4ccc(Br)cc4)c3C)C(=N)N2O1	2	-1	0	1
CC[n+]1ccc(/C=C/c2ccc(N(C)C)cc2)cc1	1	1	0	82*
COc1ccccc1CNn1c(-c2ccc(Br)cc2)nc2ccccc2c1=O	2	1	0	-2
CC(=O)N1c2ccccc2NC2=C(C(=O)CCC2)C1c1cccs1 (stereo not drawn)	-3	1	0	49*
Cc1cnc(Nc2ccc(-n3ccnc3)cc2)nc1NCc1cccc(C(F)(F)F)c1	-10	0	0	37*
COC(=O)CC(=O)C(C(=O)OC)c1nc(C)nc2c1nnn2Cc1ccccc1Cl (stereo not drawn)	8	-1	0	3
CCCc1ccc(C2=NNC(=NC)SC2)cc1	1	-9	0	97*
Cc1ccc(-n2c(-c3ccncc3)n[nH]c2=S)cc1	-5	-1	0	11
CCCCOc1ccc(S(=O)(=O)n2cnc3cc(C)c(C)cc32)cc1	-4	-1	0	48*
CC1(C)CC(=O)C2=C(C1)N(N1CCOCC1)C(N)=C(C#N)C2c1ccccc1C(F)(F)F (stereo not drawn)	9	1	0	-2
Cn1nccc1C(=O)Oc1cccc(/C=N/NC(=O)c2ccccc2O)c1	6	-3	0	42*
O=C(Nc1ccc2c(c1)OCCO2)c1ccccc1O	12	-6	0	56*
O=C(Nc1nc(-c2ccccc2)cs1)c1cc([N+](=O)[O-])ccc1Br	1	-1	0	23
O=C(N/N=C\c1ccc([N+](=O)[O-])s1)c1cncc(Br)c1	10	-1	0	65*
Cc1cc(=O)[nH]c(N/N=C/c2cc3c4c(c2O)CCCN4CCC3)n1	9	0	0	86*
COC(=O)C(C)OC(=O)c1ccc(Cl)c([N+](=O)[O-])c1 (stereo not drawn)	5	1	3.0*	7
CCOC(=O)N1CCN(C(=O)N2c3ccccc3Sc3ccccc32)CC1	-2	1	0	56*
CN1CCN(Cc2cc(Cl)c3cccnc3c2O)CC1	79*	0	-1	54*
NC(=O)c1ccccc1NC(=O)c1cc([N+](=O)[O-])cc([N+](=O)[O-])c1	-26	1	0	14
Cc1ccc(O)c(/C=N/NC(=O)c2ccccc2)c1	26	-2	-2	59*
COc1ccc(/C=C2/SC(=Nc3cccc(C)c3)NC2=O)c(OC)c1	-2	1	0	54*
Cc1ccc(C2C3=C(Nc4[nH]c(=O)[nH]c(=O)c42)c2ccccc2C3=O)cc1 (stereo not drawn)	16	0	0	39*
O=[N+]([O-])C1=C(Nc2ccc(Cl)c(Cl)c2)CS(=O)(=O)C1	-5	-1	0	5
COc1ccc(C2Nc3ccc(C(=O)c4ccccc4)cc3NC3=C2C(=O)CCC3)cc1 (stereo not drawn)	5	0	0	39*
CC(Cl)C(=O)NC(c1ccccc1)c1ccccc1 (stereo not drawn)	6	-1	0	0
SMILES	MITF inh	GPR151 ag	FBW7 activator	TEAD-YAP inh
CC(=O)Nc1ccc(Nc2nc(Nc3ccccc3)nc3c2ncn3-c2ccccc2)cc1	2	3	0	46*
CCCCNC(=O)C1C(=O)CN(c2ccccc2)C1=O (stereo not drawn)	12	1	0	7
CN(C)c1ccc(-c2ccc(OC3CCN(c4ncccn4)CC3)cc2)cn1	7	0	0	48*
NC(=O)NN1C(=O)/C(=C/c2ccco2)SC1=S	69*	0	-1	-2
COc1ccc([N+](=O)[O-])cc1C1OCC(CO)([N+](=O)[O-])CO1 (stereo not drawn)	3	0	0	4
CC(=O)CN1C(=O)C(=O)c2cc(Br)ccc21	24	0	0	10
N#C/C(=C\c1cc2c(cc1Cl)OCO2)C(=O)Nc1cc([N+](=O)[O-])ccc1Cl	6	0	0	7
COc1ccc2nc3oc(C(=O)N4CCOCC4)cc3cc2c1	10	-5	0	64*
CCCNc1nc(-c2ccc(N3CCOCC3)nc2)nc2c1ncn2-c1ccccc1	16	-2	0	7
COc1cc(CNc2nccn3c(-c4ccc5ccccc5c4)cnc23)cc(OC)c1OC	7	-1	2.0*	-9
CCCOc1ccccc1-c1nc(SCC(=O)OCC)n[nH]1	15	0	0	-6
CC(OC(=O)c1ccc(S(=O)(=O)N(C)C)cc1)c1ccccc1Cl (stereo not drawn)	-1	1	0	-6
Cc1ccc(CNCc2ccc(N3CCOCC3)cc2)cc1	55*	4	0	6
COc1ccc(-c2csc(NC(=O)c3cc4ccccc4cc3OC)n2)cc1OC	28	0	0	-8
Cc1cccc(Nc2c([N+](=O)[O-])ccc3nonc23)c1	-8	-1	0	3
COc1nc(Cl)nc(Nc2ccccc2-c2ccccc2)n1	22	-1	0	11
Cc1ccc2c(c1)N(CC(=O)Nc1ccc3c(c1)OCCO3)C(=O)C(C)O2 (stereo not drawn)	17	-1	0	1
CC(C)(C)CC(=O)NCC(c1ccco1)S(=O)(=O)c1ccc(Cl)cc1 (stereo not drawn)	-15	0	0	8
COCCCNCCOCCOc1ccc(C)cc1[N+](=O)[O-]	30	0	0	6
O=S(=O)(c1cc(Br)ccc1Br)N1CCN(Cc2ccccc2)CC1	8	-2	0	4
CCN(CC)S(=O)(=O)c1ccc(C(=O)Nc2nc3c(C)cccc3s2)cc1	0	0	0	2
Oc1c(Cl)cc(Cl)cc1/C=N/Nc1nc2ccccc2[nH]1	-22	0	0	61*
Cc1cc(/C=C2/C(=N)N3C=CSC3=NC2=O)c(C)n1-c1ccc(Cl)cc1	-4	5	0	-5
Cc1cc2c(=O)n(CC(=O)NCC(=O)Nc3ccc(Oc4ccccc4)cc3)cnc2s1	-16	0	0	-11
CCNc1nc(C#N)nc(N2CCCCC2)n1	3	2	0	41*
